# Test results as given in PubChem BioAssay (NCATS).
# Values joined by “and” are separate entries in the source; they are usually repeats but may differ in a detail not shown here. Identical values can stand only once. Results filed as inconclusive are left out. Active and inactive are the calls of the source. The call rests on the fitted dose curve; in most records, active means well fitted inhibition curve with a large enough effect; inconclusive means small, poorly fitted or top-dose-only effect; inactive means flat fitted curve, though single readings scatter.
# Tested on: Zika virus NS2B-NS3 protease (linked construct)
# Test: Confirmatory screen NINDS AMC qHTS for Zika virus inhibitors (AID 1347152); further: nearly all actives have a fitted effect of over 70% in size
# Settings: Purified linked NS2B-NS3, AMC substrate fluorescence; series mostly up to 56.6 µM
# Procedure, shortened: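 Concentration-response confirmation used the NINDS linked protease (NS2B hydrophilic domain joined to NS3 protease domain), 1 nM, with a 15-min compound preincubation. Substrate, Nle-KRR-AMC at 10 microM, was read by UV fluorescence before and after 15 min.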
# Potency means the concentration at half of the fitted maximal effect.
row,Structure (SMILES),Potency
1,CCn1cc(C(=O)O)c(=O)c2cc(F)c(N3CCNCC3)cc21,27.1 µM (active)
2,COc1c(N2CCNC(C)C2)c(F)cc2c(=O)c(C(=O)O)cn(C3CC3)c12 (stereo not drawn),27.1 µM (active) and 30.4 µM (active)
3,OCc1ccc(-c2nn(Cc3ccccc3)c3ccccc23)o1,24.1 µM (active)
4,O=C(O)c1cn(C2CC2)c2cc(N3CCNCC3)c(F)cc2c1=O,24.1 µM (active)
5,CCCc1nc(C)c2c(=O)[nH]c(-c3cc(S(=O)(=O)N4CCN(CC)CC4)ccc3OCC)nn12,inactive
6,O=C(O)c1ccc(-n2nc(-c3ccccc3O)nc2-c2ccccc2O)cc1,inactive
7,CNC1CCCN(c2c(F)cc3c(=O)c(C(=O)O)cn(C4CC4)c3c2OC)C1 (stereo not drawn),27.1 µM (active)
8,COc1cc(NCc2ccc3nc(N)nc(N)c3c2C)cc(OC)c1OC,24.1 µM (active)
